From PubChem BioAssay
Sampled rows, rich in hits. Any-hit rate of the full collection: about 2.3%.
Abeta rescue = restores growth of yeast expressing A-beta42 peptide; yeast expressing A-beta42, growth rescue, OD600, 48 h; response scale: 0% DMSO, 100% iron-clioquinol control; Potency, µM (top dose mostly 46.1 µM), most hits filed as activators; hit rate 0.063% among 410,000; further: nearly all actives have a fitted effect of over 55% in size
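Growth rescue measured by 600 nm absorbance after 48 h yeast culture at 30 C with compound. Values normalized between DMSO and an equimolar ferric chloride plus clioquinol control.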
pAkt inh = inhibitors of Akt phosphorylation; Neuro2A IGF-stimulated pAkt S473 HTRF, 20 min; active compounds read low; hit rate 0.32% among 360,000; activity change, % for hits at 50 µM; AID 651550; in the data active means activity change below about -80%; inconclusive means mostly about -51% to -80%
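Neuro2A cells in DMEM with 0.5% FBS, overnight at 37 deg C, given compound at single 50 µM final, then IGF (6 nM final) for 20 min at 37 deg C. Lysed; phospho-Akt Ser473 by HTRF after 24 h, 665/615 ratio.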
FUS suppressor = rescues growth of FUS-expressing yeast | S. cerevisiae FUS-expressing, growth rescue, OD600, 24 h | Potency, µM (titrated, usually from 76.6 µM), most hits filed as activators | hit rate 0.24% among 390,000 | AID 1347120; further: nearly all actives have a fitted effect of over 55% in size
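Yeast expressing FUS under galactose induction, OD 0.005 in 2% galactose medium; compounds in a dilution series, 24 h at 30C. Growth rescue by absorbance at 600 nm; CP55940 positive control, DMSO negative.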
aSyn yeast inh = inhibitors of alpha-synuclein toxicity in yeast | Yeast expressing alpha-synuclein, growth rescue, BacTiter-Glo, 24 h | Potency, µM (top dose mostly 46.1 µM), most hits filed as activators | hit rate 0.14% among 370,000 | AID 652106; further: nearly all actives have a fitted effect of over 65% in size
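Screening used galactose-induced yeast with toxic alpha-synuclein levels, exposed to compound for 24 hr at 30 deg C. Cell growth, read with BacTiter-Glo luminescence, gave the measured signal.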
TDP-43 yeast inh = rescues yeast growth from TDP-43 toxicity. TDP-43 expressing yeast growth rescue, BacTiter-Glo, 24 h. Potency, µM (series often up to 46.1 µM), usual class: activators. hit rate 1.8% among 410,000. AID 652104; further: nearly all actives have a fitted effect of over 50% in size
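Galactose-induced TDP-43 yeast, OD600=0.02, compound pinned; 24 hr, 30 deg C; BacTiter-Glo luminescence for growth. Inhibitors of TDP-43 toxicity read as activators.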
Numbers stand for hits; n = inactive; u = inconclusive; x = not tested or not shown; [ ] = dose if it differs, or a comment. Unless noted, the call rests on the fitted dose curve; in most records, active means well fitted curve in the direction sought with a large enough effect; inconclusive means small, poorly fitted or top-dose-only effect, or another doubt; inactive means no such curve, though single readings can be large; an effect the other way counts as inactive or inconclusive.

SMILES | Abeta rescue | pAkt inh | FUS suppressor | aSyn yeast inh | TDP-43 yeast inh
CCOc1nc(Nc2ccc(Cl)cc2)nc(OCC)n1 | n | n | n | n | 11.2µM
CCCC(=O)N1CCc2cc(OC)c(OC)cc2C1COc1ccc2c(C)cc(=O)oc2c1 (configuration not stated) | n | x | n | x | n
C/C(=N\NC(=O)c1ccc(F)cc1)c1cccc(NC(=O)c2ccco2)c1 | n | -95% | n | n | n
O=C(Nc1ccc(F)cc1)c1cccnc1NCCc1ccccc1 | n | n | n | n | 12.6µM
Cc1ccc(O)c(C(=O)/C=C/c2ccc3c(c2)OCCO3)c1 | n | n | n | n | 17.8µM
COc1cc(C(=O)ONC(=O)c2ccc(OC(F)F)cc2)cc(OC)c1OC | u | n | n | n | 8.91µM
CC(C)Cc1ccc(C(C)C(=O)Nc2ccc(O)cc2)cc1 (configuration not stated) | n | n | n | n | 11.2µM
c1coc(CNc2ncnc3sc4c(c23)CCCCC4)c1 | n | n | n | n | 12.6µM
O=C(Nc1nccs1)c1ccc(COc2c(F)c(F)cc(F)c2F)o1 | n | n | n | n | n
COc1ccc(N2CC(NC(=O)COc3ccccc3)CC2=O)cc1OC (configuration not stated) | n | x | n | x | n
CC(C)n1ncc2c(C(=O)NCCc3ccc(F)cc3)cc(C3CC3)nc21 | n | n | n | n | n
COc1ccc(CN2C(=O)c3cccnc3C2Nc2ccc(OC)c(Cl)c2)cc1 (configuration not stated) | n | n | 31.6µM | n | n
CC(C(=O)Nc1ccccc1C(F)(F)F)n1nc(-c2ccccc2)c2c(c1=O)CCCC2 (configuration not stated) | n | x | n | x | 35µM
COc1ccccc1N1CCN(CCN2C(=O)CC(=C3c4ccccc4-c4ccccc43)C2=O)CC1 | n | n | 16µM | n | n
Fc1ccc(Nc2ncnc3onc(-c4cccc(Cl)c4)c23)c(F)c1 | n | x | n | x | n
COc1cccc(Cc2nc3ccccc3nc2SCC(=O)N2CCCCC2C)c1 (configuration not stated) | n | x | u | x | 35µM
COc1ccccc1NC(=O)C1=C(C)Nc2nc3ccccc3n2C1c1ccccc1Cl (configuration not stated) | n | x | n | x | n
CCCCN(CC)CCNC(=O)c1c(C)oc2ncnc(N3CCOCC3)c12 | n | x | n | x | n
Cc1cccc(C(=O)Nc2nnc(S(=O)(=O)N3c4ccccc4CC3C)s2)c1 (configuration not stated) | n | x | n | x | n
CN(Cc1nc(-c2ccc(Cl)cc2)no1)S(=O)(=O)c1ccccc1 | n | x | n | x | 35µM
CCCS(=O)(=O)c1ncc(Cl)c(C(=O)Nc2c(C(=O)c3ccccc3)oc3ccccc23)n1 | n | x | n | x | n
CC(Oc1cccc(Br)c1)C(=O)NNC(=O)c1ccccn1 (configuration not stated) | u | n | n | u | 25µM
O=C(Nc1nccs1)c1ccc(COc2ccccc2Cl)o1 | n | n | n | n | 7.1µM
COc1ccc(C(=O)NCc2ccc3c(c2)CCN3C(=O)c2ccc(Cl)cc2)c(OC)c1 | n | x | n | x | n
COc1ccc(OC)c(NC(=O)CCc2c(C)nc3c(-c4ccccc4)c(C)nn3c2C)c1 | n | x | u | x | 20µM
SMILES | Abeta rescue | pAkt inh | FUS suppressor | aSyn yeast inh | TDP-43 yeast inh
CC(C)OCCCNC(=O)c1cc2c(-c3ccc(Cl)cc3)nn(C)c2s1 | n | x | n | x | n
Cc1ccccc1Nc1nc2ccccc2s1 | n | n | x | n | 20µM
COc1ccc(NC(=O)C2CCN(S(=O)(=O)c3cc(-c4noc(C)n4)ccc3C)CC2)cc1 | n | x | n | x | n
CCCC(CC)Sc1nc2c([nH]1)c(=S)n(C)c(=O)n2C (configuration not stated) | n | n | x | n | 35.5µM
CC(C)c1ccc([C@@H]2O[C@H](CCc3ccccc3)Cc3[nH][nH]c(=O)c32)cc1 | n | n | u | n | 16µM
Cc1ccc2[nH]c3c(=O)n(CC(=O)N4CCCC(C)C4)ncc3c2c1 (configuration not stated) | n | x | n | x | n
CC(=O)Nc1ccc(N=Nc2ccccc2)cc1 | n | n | x | n | 10µM
COC(=O)[C@]12C[C@H](CC(=O)NCCC(C)C)C(=O)N(Cc3ccco3)C1=C[C@H](C(C)C)O[C@@H]2C1CC1 | x | x | n | x | x
Fc1cc(Br)ccc1Nc1c2c(nc3nc(-c4cccs4)nn13)CCCC2 | n | x | n | x | 20µM
CCCOc1c(Cl)cc(C(=O)N(Cc2cccc(OC)c2)C2CCS(=O)(=O)C2)cc1Cl (configuration not stated) | n | x | u | x | u
CSc1ccc(Cc2ccc(Cl)cc2Cl)nn1 | n | n | n | n | 11.2µM
COc1ccccc1CNC(=O)CN1C(=O)COc2ccc(S(=O)(=O)N3CCC(C)CC3)cc21 | n | x | n | n | n
COC(=O)c1ccc(NC(=O)N2CCc3c([nH]c4ccccc34)C2c2ccc(C)cc2)cc1 (configuration not stated) | n | x | u | x | n
CSc1nc(-c2ccccc2F)c(C#N)c(=O)n1C | n | n | n | n | 20µM
COc1ccc(NC(=O)c2c(N)c(C(=O)c3ccc(OC)cc3)n3ccccc23)cc1 | n | x | n | x | n
CCc1c(C)nc2nncn2c1NCc1ccc(OC)cc1 | n | x | n | x | n
Cn1cc(CNC(=O)c2cc(COc3ccc4c(c3)CCCC4)on2)cn1 | n | n | x | n | u
CCOc1ccccc1NC(=O)CSc1ccc(-c2ccco2)nn1 | n | n | n | n | u
COC(=O)c1cc(NC(=O)CCc2c(C)nc3nc(C)nn3c2C)cc(C(=O)OC)c1 | n | x | n | x | n
COc1ccc(CNC(=O)C(C#N)c2nc3ccccc3nc2N2CCN(C)CC2)cc1 (configuration not stated) | n | n | n | n | n
Cc1cc(NC(=O)CSc2nnc(-c3ccco3)n2C)no1 | n | n | n | n | n
CCc1ccc(S(=O)(=O)c2cn(C)c3cc(N4CCC(C)CC4)c(F)cc3c2=O)cc1 | n | x | n | x | n
Cc1cccc(C(=O)N2CCN=C2SCc2ccc([N+](=O)[O-])cc2)c1 | n | n | n | n | 10µM
COc1ccc(C2=Nn3c(nnc3-c3ccccc3Cl)SC2)cc1OCC1CC1 | n | x | n | x | x
O=C(O)CSc1cccc[n+]1[O-] | n | n | n | n | n
Cc1ccc(CSc2nc(=O)c3c(C)cc(C)nc3n2C2CC2)cc1 | n | x | u | x | 3.16µM
Cc1cccc(Nc2nnc(SCC(=O)Nc3ccccc3[N+](=O)[O-])s2)c1C | n | n | x | n | 13µM
NC(=S)N/N=C/c1ccc(-c2ccccc2)o1 | u | n | n | n | 11µM
